NCF1 inh: p47phox/p22phox peptide binding inhibitors, primary screen, biochemical, uHTS, NADPH oxidase regulatory subunit; 220,000 compounds, 0.53% hits; Neutrophil cytosol factor 1 (Homo sapiens), P14598; fluorescence polarization, 2 h; AID 1274, 2008; inhibition, % at 24.7 µM;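 active = inhibition above about 30%, limit read from the data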;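 also: 0% = p47phox with labelled peptide and 100% = labelled peptide alone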
Target sequence (P14598 whole entry, looked up): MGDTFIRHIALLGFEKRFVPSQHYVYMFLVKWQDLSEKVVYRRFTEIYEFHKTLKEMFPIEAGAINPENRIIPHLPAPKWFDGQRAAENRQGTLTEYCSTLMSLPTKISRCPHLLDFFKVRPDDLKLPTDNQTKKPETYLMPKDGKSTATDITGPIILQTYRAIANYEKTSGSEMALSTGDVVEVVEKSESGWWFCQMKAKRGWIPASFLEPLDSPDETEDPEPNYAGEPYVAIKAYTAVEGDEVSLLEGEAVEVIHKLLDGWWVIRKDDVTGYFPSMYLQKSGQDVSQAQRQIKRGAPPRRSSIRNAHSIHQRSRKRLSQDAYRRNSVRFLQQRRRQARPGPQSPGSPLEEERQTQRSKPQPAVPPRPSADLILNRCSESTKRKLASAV
Bim-Mcl-1: inhibitors of Bim peptide binding to Mcl-1, primary screen, biochemical, bead-based flow cytometry, multiplex; Induced myeloid leukemia cell differentiation protein Mcl-1 (Homo sapiens), Q07820; Bim peptide-Mcl-1 binding; inhibition, % at 10 µM; 190,000 compounds, 0.1% hits; AID 1009, 2008; in the data active = inhibition above about 40%;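 also: 0% = no compound tracer wells and 100% = peptide blocker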
m-calpain inh: inhibitors of pig calpain II, primary screen, biochemical, fluorogenic peptide substrate, 1536-well; inhibition, % at 16 µM; purified calpain II, 30 min; 220,000 compounds, 0.37% hits;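 active = inhibition above about 50%, limit read from the data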
14-3-3 Bad PPI: inhibitors of 14-3-3 zeta/Bad binding, primary screen, biochemical, TR-FRET, bovine 14-3-3 zeta; 14-3-3 protein zeta/delta (Bos taurus), P63103; TR-FRET 14-3-3zeta/Dy647-pBad peptide displacement, 1 h; 220,000 compounds, 0.71% hits; inhibition, % at 21.7 µM;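 active = inhibition above about 70%, limit read from the data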;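 also: 0% = full 14-3-3 plus peptide FRET controls and 100% = background without 14-3-3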
Mcl1 Bid PPI: Mcl-1/Bid binding inhibitors, primary screen, biochemical, TR-FRET, 1536-well; TR-FRET Mcl-1/Bid-Dy647 peptide binding; inhibition, % at 21.7 µM; 220,000 compounds, 0.97% hits; AID 1021, 2008;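 active = compounds that cut the binding signal by more than half at the single screening dose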;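 also: His-tagged Mcl-1 with europium anti-His antibody binding Bid BH3 peptide; 0% = Mcl-1 plus peptide wells and 100% = peptide-only wells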
Mcl1-Noxa inh: Mcl-1/Noxa binding inhibitors, primary screen, biochemical, TR-FRET, 1536-well | Induced myeloid leukemia cell differentiation protein Mcl-1 (Homo sapiens), Q07820 | TR-FRET Mcl-1/Noxa peptide binding, 2 h | inhibition, % at 21.7 µM | 220,000 compounds, 1.5% hits | AID 1022, 2008;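 active = compounds that cut the protein-peptide binding signal by more than 50% relative to plate controls in a single-dose test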;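 also: His-tagged Mcl-1 with rhodamine Noxa BH3 peptide and terbium anti-His antibody; 0% = Mcl-1 plus Noxa peptide wells and 100% = peptide-only wells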
Starred values were filed as active, the others as inactive; i = inactive; . = no result given; [ ] = another dose, or the depositor's remark. Shown are actives, neighbours in structure and some others; about 3.4% of the full set was active somewhere.

SMILES	NCF1 inh	Bim-Mcl-1	m-calpain inh	14-3-3 Bad PPI	Mcl1 Bid PPI	Mcl1-Noxa inh
CNCc1ccccc1OCC(=O)Nc1ccccc1	-11	-4	-42	5	-16	7
Cc1cc(C)c(S(=O)(=O)N(C)CC(N)=O)c(C)c1	63*	0	39	-15	-20	-8
COC(=O)c1ccccc1NC1=C/C(=N\S(=O)(=O)c2cccs2)c2ccccc2C1=O	183*	0	-43	.	-35	21
O=C(Nc1ccccc1C(=O)O)c1ccc(NC(=O)c2ccc(Br)o2)cc1	90*	-5	-13	-16	-21	-11
S=c1[nH]nc(-c2ccc3ccccc3n2)o1	-5	1	13	82*[fluorescence artefact?]	-28	26
COc1c(Cl)cc(C(=O)Nc2ccccc2-c2ccccc2)cc1Cl	-3	3	54*	-17	2	10
O=C(Nc1ccc(Cl)cc1)N(C1=NCCC1)c1ccc(OC(F)F)cc1	-3	-1	4	11	-1	-4
Cc1[nH]n(C(N)=S)c(=O)c1N=Nc1ccc2ccccc2c1	-12	2	8	-28	-123	-17
CCCCOc1ccccc1NC(=O)CC1SC(=NCC)N(CC)C1=O (stereo unspecified)	13	-3	-6	76*	-27	-3
CCOc1cc(/C=N/N2CCOCC2)ccc1OCc1ccc(C(=O)OC)o1	18	0	-13	-25	-48	4
COc1ccc(CCN=C(N)NS(=O)(=O)c2ccc(C)cc2)cc1OC	1	0	-1	-3	0	55*
c1ccc2c(c1)[nH]c1c(N3CCOCC3)ncnc12	-10	-1	-43	3	4	8
COc1ccc(CNC(=O)CCn2c(=O)oc3ccccc32)c(OC)c1	6	4	27	11	4	42
COc1ccc2nc(NC(=O)c3ccc(-c4cccc([N+](=O)[O-])c4)o3)sc2c1	1	10	-61	65	79*	62*
COc1ccccc1N(C)S(=O)(=O)c1ccc(C(=O)OCC(N)=O)cc1	-1	44*	4	-7	1	14
CCSc1nc2nn(-c3ccccc3)c(=O)c-2c2n1CCCCC2	-16	1	2	4	-29	10
CCOC(=O)C1CCCN(c2c(Nc3ccc(C)c(C)c3)c(=O)c2=O)C1 (stereo unspecified)	-11	-4	20	12	-7	-7
N#Cc1cccc(C#N)c1Oc1ccc(S(=O)(=O)Nc2ccccc2)cc1	-7	.	24	6	13	5
COC1=C(OC)C(=O)C(CCCCCCCCCCO)=C(C)C1=O	8	-2	23	-3	-9	55*
c1ccc2c(N3CCOCC3)nc(N3CCOCC3)nc2c1	-15	2	-447	61	66*	51*
CC(C)Cn1c(-c2ccc(Br)cc2)c[nH]c1=S	-3	0	75*	-3	-16	40
O=C(Cn1c(=O)n(-c2ccccc2)c(=O)n1CC(=O)N1CCCCC1)N1CCCCC1	7	4	50*	-6	-21	13
C/C(=N\NC(=S)Nc1cc(S(=O)(=O)N2CCOCC2)ccc1Cl)c1ccccc1F	-20	-2	-12	-23	-145	-35
CCOC(=O)C1=NNC2(c3ccc(Cl)cc3)C(=O)N(c3ccc(C)cc3)C(=O)C12 (stereo unspecified)	-6	-10	-14	4	10	15
COCCn1c(SCC(=O)Nc2sccc2C(N)=O)nnc1-c1ccncc1	-11	-2	-47	-8	-19	1
SMILES	NCF1 inh	Bim-Mcl-1	m-calpain inh	14-3-3 Bad PPI	Mcl1 Bid PPI	Mcl1-Noxa inh
Cc1cc(=O)c2ccc(Cl)cc2[nH]1	-8	-3	-19	5	-10	-1
S=c1[nH]nc(-c2ccc3ccccc3n2)n1-c1ccc2ncccc2c1	-7	-1	-21	-11	-130	70*
Cn1c(NC(=O)Cc2ccc(F)cc2)cc(=O)n(C)c1=O	3	0	9	9	65*	0
Cc1ccccc1NC(=O)CSc1ccc(-c2ccco2)nn1	-12	-3	-25	0	-12	13
N#C/C(=N\Nc1ccc(S(=O)(=O)N2CCc3ccccc32)cc1)C(N)=S	-24	2	-44	-14	-7	60*
CS(=O)(=O)c1ccc(C(=O)N2CCc3ccccc3C2)cc1	-4	2	59*	-8	-24	-6
CN1CCN(c2ccc([N+](=O)[O-])cc2/C=N/NC(=O)c2cccc([N+](=O)[O-])c2)CC1	1	-3	19	-4	0	91*
CCCC(=O)c1c[nH]c(C(=O)N2CCOCC2)c1	-8	0	-11	-6	-30	-6
CCCCn1c(N)c(C(=S)NC(=O)CC(C)(C)C)c(=O)n(C)c1=O	-5	-8	11	-1	-80	-70
COc1ccc(N2CCC(CNC(=O)Nc3cccc(OC)c3)C2)cc1 (stereo unspecified)	-12	-1	-19	.	-100	89*
Cc1ccc([N+](=O)[O-])cc1-c1ccc(/C=C(\C#N)c2[nH]nc(N)c2C#N)o1	38*	-11	12	72*[fluorescence artefact?]	79*	68*
C=CCOc1c2ccc(C(=O)NCc3ccc(OC)cc3)cc2nn1C	5	-2	-243	4	-16	-3
C/C(N)=C(/C#N)C(=O)CSc1nnc(Nc2cccc(C)c2C)s1	-5	-4	-29	11	-28	47
Nc1ccc(-c2cc(N)n(-c3ccccc3)n2)cc1	14	-3	-13	81*	-4	34
COc1cccc(CN2CCCC(CNC(=O)c3ccc(F)cc3)C2)c1OC (stereo unspecified)	3	-3	-1	0	-10	4
Cc1ccc(C(C)C)c(OCCNC(=S)Nc2cccc3ccccc23)c1	-3	-3	51*	-2	-21	15
COc1cc(/C=C/C(=O)OCC(=O)Nc2cc(C)c(C)cc2[N+](=O)[O-])ccc1O	23	.	7	6	41	93*
CCc1ccccc1NS(=O)(=O)c1ccc2[nH]cc(C(=O)NC3CCCC3)c(=O)c2c1	-20	-2	-14	26	66*	72*

Screening data as filed in PubChem.
